Measurements published in PubChem BioAssay (Tox21).
Inconclusive results are not listed. Active and inactive are the calls of the source. Unless noted, calls come from the whole dose curve.

Key:
[1] = qHTS assay to identify small molecule antagonists of the sonic hedgehog signaling (Shh) pathway (AID 1259369); note: nearly all actives have a fitted effect of over 45% in size
Summary of the method: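 NIH/3T3-derived Gli1-Luc reporter cells plated 4 h, dosed with compound, then stimulated with conditioned medium for 24 h at 37 C. Firefly luciferase luminescence read after 30 min with detection reagent at room temperature.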

[2] = molecular target: Estrogen receptor beta (Homo sapiens) (UniProt Q92731); assay: qHTS assay to identify small molecule agonists of the estrogen receptor beta (ER-beta) signaling pathway (AID 1259377; active = well fitted activation curve with a large enough effect in the signal ratio in the repeat runs, not every such curve was filed as active; the % refers to the signal ratio)
Sequence of Estrogen receptor beta (Homo sapiens) (Q92731 whole entry, looked up, the tested form may be a part): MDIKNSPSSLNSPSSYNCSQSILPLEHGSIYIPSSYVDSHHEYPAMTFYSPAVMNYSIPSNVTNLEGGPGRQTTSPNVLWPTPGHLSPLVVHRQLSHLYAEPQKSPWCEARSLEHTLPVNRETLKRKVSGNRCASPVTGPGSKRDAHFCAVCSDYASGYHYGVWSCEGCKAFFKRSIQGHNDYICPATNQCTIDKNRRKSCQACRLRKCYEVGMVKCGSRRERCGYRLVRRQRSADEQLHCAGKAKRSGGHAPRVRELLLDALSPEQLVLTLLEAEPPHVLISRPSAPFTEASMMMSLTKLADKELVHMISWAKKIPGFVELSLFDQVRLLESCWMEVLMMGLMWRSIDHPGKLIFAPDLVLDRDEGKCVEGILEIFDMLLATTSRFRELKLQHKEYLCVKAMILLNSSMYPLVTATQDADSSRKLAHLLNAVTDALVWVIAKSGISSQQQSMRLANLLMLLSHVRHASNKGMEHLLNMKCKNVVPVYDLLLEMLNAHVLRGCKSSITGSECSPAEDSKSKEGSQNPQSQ
Summary of the method: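 Agonist mode cell assay in GripTite HEK293T cells expressing an ER-beta fusion that drives beta-lactamase from an Upstream Activator Sequence; 16 hr compound exposure at 37C, then 2 h LiveBLAzer B/G FRET substrate at room temperature, fluorescence read-out.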

[3] = qHTS assay to identify small molecule agonists of the androgen receptor (AR) signaling pathway in the presence of an antagonist - cell viability counter screen (AID 1259379; active = well fitted curve in the direction sought with a large enough effect in the repeat runs; an effect the other way counts as inactive or inconclusive;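 note: MDA-kb2 human breast cancer cells carrying an MMTV luciferase reporter; series mostly up to about 92 µM; nearly all actives have a fitted effect of over 25% in size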)
Summary of the method: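 MDA-kb2 cells (MMTV-luciferase, AR/GR), 3,000/well, 5 h attachment, then 3.0 µM nilutamide (final) and compounds at 15 concentrations. Viability by CellTiter-Fluor fluorescence after 16 h at 37 °C, 0% CO2, in the reporter wells.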

[4] = qHTS assay to identify small molecule agonists of the estrogen receptor beta (ER-beta) signaling pathway - cell viability counter screen (AID 1259380; active = well fitted curve in the direction sought with a large enough effect in the repeat runs; an effect the other way counts as inactive or inconclusive; note: nearly all actives have a fitted effect of over 30% in size; note: potency is the fitted concentration of half-maximal effect)
Summary of the method: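 ER-beta-UAS-bla HEK293T cells in medium with 2% charcoal-stripped FBS, pre-incubated 6 hr, then treated 16 hr at 37C. Cytotoxicity read in the same wells by CellTiter-Glo luminescence after 30 min at room temperature.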

[5] = qHTS assay to identify small molecule antagonists of the estrogen receptor beta (ER-beta) signaling pathway - cell viability counter screen (AID 1259382; active = well fitted curve in the direction sought with a large enough effect in the repeat runs; an effect the other way counts as inactive or inconclusive;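 note: HEK293T cells carrying ER-beta-UAS-bla reporter stimulated with estradiol; series mostly up to about 92 µM; nearly all actives have a fitted effect of over 55% in size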)
Summary of the method: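 ER-beta-UAS-bla HEK293T cells in 2% charcoal-stripped FBS medium, treated with compound plus 1 nM 17-beta-estradiol for 16 h at 37C. Viability read by CellTiter-Glo luminescence after 30 min at room temperature in the same wells.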

[6] = molecular target: Estrogen receptor (Homo sapiens) (UniProt P03372); assay: qHTS assay to identify small molecule agonists of the estrogen receptor alpha (ER-alpha) signaling pathway in the presence of an antagonist (AID 1259383); note: top concentration of the series differs between compounds; nearly all actives have a fitted effect of over 15% in size
Sequence of Estrogen receptor (Homo sapiens) (P03372 whole entry, looked up): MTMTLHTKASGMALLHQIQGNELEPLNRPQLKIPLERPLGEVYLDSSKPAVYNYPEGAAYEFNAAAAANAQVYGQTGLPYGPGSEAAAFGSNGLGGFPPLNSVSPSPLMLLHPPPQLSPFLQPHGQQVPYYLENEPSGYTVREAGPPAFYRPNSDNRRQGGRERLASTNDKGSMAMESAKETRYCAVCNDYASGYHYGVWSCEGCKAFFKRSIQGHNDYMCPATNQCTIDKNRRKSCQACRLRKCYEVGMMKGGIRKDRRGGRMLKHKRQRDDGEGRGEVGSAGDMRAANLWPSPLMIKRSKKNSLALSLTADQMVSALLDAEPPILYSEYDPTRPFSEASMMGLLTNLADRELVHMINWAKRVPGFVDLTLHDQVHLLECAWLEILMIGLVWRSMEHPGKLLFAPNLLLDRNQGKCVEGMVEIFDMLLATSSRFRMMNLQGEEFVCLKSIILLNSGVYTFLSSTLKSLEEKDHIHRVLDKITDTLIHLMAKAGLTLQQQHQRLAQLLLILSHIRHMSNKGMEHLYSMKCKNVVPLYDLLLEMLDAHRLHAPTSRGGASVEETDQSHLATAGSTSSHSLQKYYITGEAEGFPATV
Summary of the method: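 VM7Luc4E2 cells express endogenous full-length ER-alpha with an ERE-luciferase reporter and were hormone-deprived for 5 days. Compounds at 15 concentrations were added with 10.0nM ICI-182,780 for 22hr at 37C. Luminescence was read with ONE-Glo.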

[7] = qHTS assay to identify small molecule agonists or antagonists of the thyroid stimulating hormone receptor (TSHR) signaling pathway - wild type cell line counter screen (AID 1259384)
Summary of the method: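 Wild-type HEK293 cells were plated 18 h at 37 C/5% CO2, pin-dosed with compound plus Ro20-1724 medium, held 30 min at room temperature, then given cAMP-d2 and anti-cAMP-cryptate; fluorescence was read after 1 h. Fifteen concentrations, triplicate.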

[8] = molecular target: Thyrotropin receptor (Homo sapiens) (UniProt P16473); assay: qHTS assay to identify small molecule antagonists of the thyroid stimulating hormone receptor (TSHR) signaling pathway (AID 1259385); note: nearly all actives have a fitted effect of over 20% in size
Sequence of Thyrotropin receptor (Homo sapiens) (P16473 whole entry, looked up): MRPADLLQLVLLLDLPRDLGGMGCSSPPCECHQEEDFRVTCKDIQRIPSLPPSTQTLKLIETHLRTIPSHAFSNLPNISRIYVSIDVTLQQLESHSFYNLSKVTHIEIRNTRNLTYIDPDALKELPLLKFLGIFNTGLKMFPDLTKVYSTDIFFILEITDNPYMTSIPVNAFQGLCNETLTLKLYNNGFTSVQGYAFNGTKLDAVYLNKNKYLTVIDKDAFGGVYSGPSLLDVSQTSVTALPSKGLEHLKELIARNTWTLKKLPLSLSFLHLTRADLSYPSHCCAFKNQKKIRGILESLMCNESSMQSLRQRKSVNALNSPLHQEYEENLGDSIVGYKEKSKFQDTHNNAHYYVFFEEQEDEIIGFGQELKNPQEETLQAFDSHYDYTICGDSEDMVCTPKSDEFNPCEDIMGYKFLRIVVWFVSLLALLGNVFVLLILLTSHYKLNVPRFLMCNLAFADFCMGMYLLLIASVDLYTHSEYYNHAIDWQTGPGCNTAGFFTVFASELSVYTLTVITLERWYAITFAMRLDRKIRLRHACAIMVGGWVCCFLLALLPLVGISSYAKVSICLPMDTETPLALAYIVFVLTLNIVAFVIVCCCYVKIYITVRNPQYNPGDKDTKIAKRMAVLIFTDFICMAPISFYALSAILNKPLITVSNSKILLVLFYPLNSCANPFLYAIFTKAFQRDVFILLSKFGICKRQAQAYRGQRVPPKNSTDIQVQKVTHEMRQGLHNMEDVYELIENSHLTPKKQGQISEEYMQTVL
Summary of the method: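 TSHR-HEK293 cells were plated and held 18 h at 37C/5% CO2, then given compound plus Ro20-1724 and stimulated with TSH at 1.5 ng/mL final. After 30 min at room temperature, cAMP was detected with cAMP-d2/anti-cAMP-cryptate (1 h) by fluorescence.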

[9] = molecular target: Androgen receptor (Homo sapiens) (UniProt P10275); assay: qHTS assay to identify small molecule agonists of the androgen receptor (AR) signaling pathway in the presence of an antagonist (AID 1259381); note: nearly all actives have a fitted effect of over 15% in size
Sequence of Androgen receptor (Homo sapiens) (P10275 whole entry, looked up): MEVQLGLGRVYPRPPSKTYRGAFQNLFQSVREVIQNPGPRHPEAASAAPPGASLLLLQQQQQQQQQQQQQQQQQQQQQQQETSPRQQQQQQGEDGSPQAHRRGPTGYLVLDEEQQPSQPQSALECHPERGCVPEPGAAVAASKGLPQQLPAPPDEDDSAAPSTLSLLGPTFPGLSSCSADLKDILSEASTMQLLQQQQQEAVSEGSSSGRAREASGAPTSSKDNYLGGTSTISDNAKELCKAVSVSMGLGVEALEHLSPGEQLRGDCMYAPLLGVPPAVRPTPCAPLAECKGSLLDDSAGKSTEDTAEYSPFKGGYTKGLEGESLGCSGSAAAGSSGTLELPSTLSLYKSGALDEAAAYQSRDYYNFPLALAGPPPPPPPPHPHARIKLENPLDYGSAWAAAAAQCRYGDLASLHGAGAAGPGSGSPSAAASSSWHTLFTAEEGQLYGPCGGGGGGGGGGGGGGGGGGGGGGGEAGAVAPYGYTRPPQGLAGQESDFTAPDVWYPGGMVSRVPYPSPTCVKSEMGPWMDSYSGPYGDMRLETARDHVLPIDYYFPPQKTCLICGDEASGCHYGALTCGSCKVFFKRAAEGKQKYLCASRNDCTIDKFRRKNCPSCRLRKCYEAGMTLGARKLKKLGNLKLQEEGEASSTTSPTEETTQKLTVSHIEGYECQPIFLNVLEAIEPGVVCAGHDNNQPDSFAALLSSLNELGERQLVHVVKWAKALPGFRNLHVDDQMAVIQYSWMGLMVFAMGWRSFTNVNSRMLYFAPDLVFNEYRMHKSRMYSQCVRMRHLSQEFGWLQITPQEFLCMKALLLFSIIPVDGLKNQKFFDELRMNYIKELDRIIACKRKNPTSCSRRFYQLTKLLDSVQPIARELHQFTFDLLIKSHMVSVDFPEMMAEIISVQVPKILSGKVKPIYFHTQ
Summary of the method: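 MDA-kb2 cells carrying MMTV-luciferase (AR/GR responsive), 3,000 cells/well, co-treated with 3.0 uM nilutamide final. Compounds at 15 concentrations, 16 hr at 37C without CO2. Luciferase luminescence read after 30 min with ONE-Glo.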

Measured: Potency

CCCCCCCCOS(=O)(=O)O
not listed: [9]
inactive: all other assays above

CC(N)C(=O)OC(C)(C)Cc1ccc(Cl)cc1 (stereo not given)
not listed: [8] | [9]
inactive: all other assays above

COCCOCCOCCOCCOCCO
not listed: [6] | [9]
inactive: all other assays above

COc1cc(NS(=O)(=O)c2ccc(N)cc2)nc(OC)n1
not listed: [7] | [8]
inactive: all other assays above

C=C(C)C(=O)OCc1ccccc1
inactive: [1] | [3] | [4] | [5] | [6]

CCCCCCCCC(=O)Cl
inactive: [1] | [3] | [4] | [5] | [6]

CC(=O)c1ccc2c(c1)Cc1ccccc1-2
inactive: [1] | [3] | [4] | [5] | [6]

COc1cc(N)ccc1C
not listed: [4] | [6] | [9]
inactive: all other assays above

CCCN1C[C@H](CSC)C[C@@H]2c3cccc4[nH]cc(c34)C[C@H]21
not listed: [4] | [9]
inactive: all other assays above

CC(=O)Nc1ccc(S(=O)(=O)Cl)cc1
inactive: [1] | [2] | [3] | [5]

Cc1cccc(OCC(O)CNC(C)(C)C)c1C (stereo not given)
active: [4] 13.3 µM
not listed: [2] | [6]
inactive: all other assays above

CC(C(=O)O)c1ccc2c(c1)CC(=O)c1ccccc1S2 (stereo not given)
not listed: [2] | [8]
inactive: all other assays above
